From PubChem BioAssay
SMN2 splice enh = qHTS Assay for Enhancers of SMN2 Splice Variant Expression | HEK293 SMN2-luciferase splicing reporter, luminescence, 30-36 h | Potency, µM (titrated, usually from 46.1 µM), actives largely listed as activators | 210,000 compounds, 2.8% hits; also: nearly all actives have a fitted effect of over 55% in size
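qHTS luciferase splicing reporter: luminescence rises when SMN2 exon 7 is included in transfected HEK293 cells. Compound exposure lasted 30-36 h at 37C, with 4.5 mM final sodium butyrate as control, followed by a ONE-Glo read.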
FLuc counter = qHTS profiling assay for firefly luciferase inhibitor/activator using purifed enzyme and Km concentrations of substrates (counterscreen for miR-21 project). Luciferin 4-monooxygenase (Photinus pyralis), P08659. purified FLuc, Km substrates, luminescence inhibition. Potency, µM (series often up to 57.5 µM), usual class: inhibitors. 360,000 compounds, 6.9% hits. AID 588342, 2011; also: nearly all actives have a fitted effect of over 55% in size
Target sequence (P08659 whole entry, looked up): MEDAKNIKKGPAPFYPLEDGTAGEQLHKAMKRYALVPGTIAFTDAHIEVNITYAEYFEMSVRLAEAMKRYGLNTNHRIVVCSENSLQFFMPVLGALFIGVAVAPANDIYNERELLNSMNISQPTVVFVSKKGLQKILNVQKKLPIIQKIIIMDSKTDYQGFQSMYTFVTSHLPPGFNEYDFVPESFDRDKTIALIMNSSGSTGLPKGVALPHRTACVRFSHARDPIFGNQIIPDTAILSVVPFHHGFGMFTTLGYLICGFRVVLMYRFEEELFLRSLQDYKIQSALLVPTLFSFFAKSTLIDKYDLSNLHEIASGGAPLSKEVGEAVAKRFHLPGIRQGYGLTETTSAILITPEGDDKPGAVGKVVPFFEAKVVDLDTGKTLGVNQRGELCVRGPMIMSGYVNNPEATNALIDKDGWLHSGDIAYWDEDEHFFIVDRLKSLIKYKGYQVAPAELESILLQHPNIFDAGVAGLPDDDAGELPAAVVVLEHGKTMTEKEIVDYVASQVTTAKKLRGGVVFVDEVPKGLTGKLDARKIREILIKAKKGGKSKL
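Purified P. pyralis luciferase, 10 nM final, with Km-level 10 uM D-luciferin and 10 uM ATP in 50 mM Tris acetate pH 7.5, 10 mM Mg acetate, 0.01% Tween-20, 0.05% BSA; 6-point qHTS titration about 60 µM downward; luminescence read.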
ELG1 genotoxic = qHTS screen for small molecules that induce genotoxicity in human embryonic kidney (HEK293T) cells expressing luciferase-tagged ELG1; HEK293T ELG1-luciferase reporter, luminescence, 16 h; Potency, µM (series often up to 46 µM), usual class: activators; 330,000 compounds, 1.3% hits; also: nearly all actives have a fitted effect of over 60% in size
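Genotoxicity was scored as increased ELG1-luciferase reporter signal, measured by ONE-Glo luminescence (30 min, room temperature). Compound or vehicle exposure of the HEK293T reporter cells lasted 16 hr at 37°C.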
ELG1 DNA repair = qHTS screen for small molecules that inhibit ELG1-dependent DNA repair in human embryonic kidney (HEK293T) cells expressing luciferase-tagged ELG1. AID 504467, 2011. 330,000 compounds, 2.3% hits. HEK293T ELG1-luciferase reporter, luminescence, 16 h; DNA damage induced by 5-fluorouridine. Potency, µM (top dose mostly 46.1 µM), hits mostly inhibitors; also: nearly all actives have a fitted effect of over 55% in size
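5-Fluorouridine DNA damage + compound/DMSO, 2,000 cells/well, 16 h, 37 °C/5% CO2. ONE-Glo, 30 min RT, luminescence. Readout = decrease in reporter signal.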
Rab9 promoter act = qHTS Assay for Rab9 Promoter Activators. Huh7 Rab9 promoter-luciferase reporter, luminescence, 24 h. Potency, µM (highest dose often 9.22 µM), hits mostly activators. 320,000 compounds, 2.8% hits. AID 485297, 2010; also: nearly all actives have a fitted effect of over 60% in size
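Huh7 cells stably carrying Rab9 promoter–luciferase reporter, plated 1500 cells/well, compound added after 2 h and incubated 24 h at 37 °C; luciferase luminescence then read after 10 min with detection reagent.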
NPC1 prom act = qHTS Assay for NPC1 Promoter Activators; Huh7 NPC1 promoter luciferase reporter, 24 h; Potency, µM (highest dose often 9.22 µM), actives largely listed as activators; 320,000 compounds, 2.4% hits; AID 485313, 2010; also: nearly all actives have a fitted effect of over 60% in size
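Huh7 reporter cells (NPC1 promoter driving luciferase) are dosed with compound for 24 h at 37 °C, 5% CO2; luciferase detection reagent is then added and luminescence measured after 10 min at ambient temperature.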
Hits are given with their value; – = inactive; ? = inconclusive; · = no result given; [ ] = dose if it differs, or a comment. A selection: hits, their analogues and other compounds. The true share with any hit is near 9.4%. Calls follow the shape of the dose curve; as a rule, active = well fitted curve in the direction sought with a large enough effect; inconclusive = small, poorly fitted or top-dose-only effect, or another doubt; inactive = no such curve, though single readings can be large; an effect the other way counts as inactive or inconclusive.

SMILES	SMN2 splice enh	FLuc counter	ELG1 genotoxic	ELG1 DNA repair	Rab9 promoter act	NPC1 prom act
Cc1[nH]c2ccccc2c1/C=N/Nc1ccccc1[N+](=O)[O-]	–	16.9µM	–	?	?	–
N#CC1=C(N)C(C#N)(C#N)C(c2cccnc2)C2CCCC=C12 (centres undefined)	–	–	–	7.3µM	–	–
CCOC(=O)c1ccc(NC(=O)CCc2nc3cccnc3n2Cc2cccs2)cc1	–	–	·	·	·	·
COC(=O)Cn1c(C)nc2c(sc3nc(C)cc(C)c32)c1=O	11µM	12µM	16µM	?	?	?
NC(=O)c1ccc(NC(=O)C2CCN(S(=O)(=O)Cc3ccccc3)CC2)cc1	·	–	·	·	·	·
CCOC(=O)N/N=C/c1c(F)cccc1F	?	?	–	?	–	–
COc1ccc(OCC(=O)Nc2cc(OC)cc(OC)c2)cc1	–	–	–	–	–	–
CCOC(=O)C(=CNc1cc(C)nn1-c1ccc(Cl)cc1)C(=O)OCC	–	–	–	?	–	–
CC1(C)OC(=O)C(=Cc2ccc(-c3ccc(Cl)c(C(=O)O)c3)o2)C(=O)O1	–	15µM	–	–	–	–
CC(=O)c1ccc(NC(=O)CCc2c(C)nn(-c3ccc4nncn4n3)c2C)cc1	·	–	·	·	·	·
CCOc1ccc(-c2nnc(NC3=NCCCCC3)o2)cc1	12.6µM	4.78µM	2.31µM	?	1.58µM	?
C=CCOC(=O)C(C#N)c1nc2ccccc2nc1N1CCN(Cc2ccccc2)CC1 (centres undefined)	–	–	–	?	–	–
O=C(NC(=S)NCc1ccco1)c1ccccc1	·	–	–	–	–	–
Cc1cccc(NC(=O)Nc2ccc(Br)cc2)n1	–	–	–	?	?	–
Cc1nn(C)c(Cl)c1/C=N/OC(=O)c1ccccc1	–	12µM	–	–	–	–
CCN1CCN(c2oc(/C=C/c3ccc(OC)c(OC)c3)nc2C#N)CC1	–	–	·	·	·	·
Cc1ccc(CSCCNC(=O)c2ccc(Cl)c(S(=O)(=O)N3CCOCC3)c2)cc1	–	–	–	23µM	–	–
COc1ccc(Cc2noc(CN3CCN(Cc4cccc(Cl)c4)CC3)n2)cc1OC	·	–	–	23.1µM	–	–
COc1ccccc1/C=N/OC(=O)c1ccc(C)cc1	·	1.9µM	–	–	–	–
Oc1[nH]c2ccccc2c1N=Nc1ccc(F)cc1	–[1.84 µM]	4.8µM	?	?	?	–
O=C(Nc1ccncc1)Nc1ccc(Cl)cc1	·	21µM	–	?	–	–
COc1ccccc1-c1cc(NC(=O)COc2ccccc2Cl)n(-c2ccccc2)n1	·	–	·	·	·	·
CC(=C/c1ccc(C(C)C)cc1)/C=N/NC(=O)CSc1ccccn1	–[1.84 µM]	?	?	?	2.8µM	?
COc1ccc(-c2noc(-c3ccc(Br)o3)n2)cc1OC	–	–	?	?	–	–
Cc1cc2oc(=O)cc(COC(=O)c3n[nH]c4ccccc34)c2cc1C	?	?	?	–	–	?
SMILES	SMN2 splice enh	FLuc counter	ELG1 genotoxic	ELG1 DNA repair	Rab9 promoter act	NPC1 prom act
CC(=O)c1cccc(NC(=O)c2ccc(-c3ccccc3[N+](=O)[O-])o2)c1	10µM	3.4µM	?	?	3.2µM	?
CCCC(=O)Nc1ccc(C(=O)n2nnc3ccccc32)cc1	–	–	–	–	–	–
COc1ccc2c(Cc3c4ccccc4cc4ccccc34)cncc2c1O	–[9.22 µM]	·	·	·	·	·
Cc1cc(C(C)(C)C)cc(CNC2CCCCC2)c1O	–[9.22 µM]	·	·	·	·	·
CC(=O)CSc1nc2ccccc2s1	–	–	–	?	–	–
CC(C)Cc1cc(C(=O)Nc2c(F)cc(F)cc2Br)no1	–	?	?	?	–	–
COc1ccc(-c2csc(NCc3ccco3)n2)cc1	12.6µM	1.07µM	?	?	0.562µM	0.891µM
Cc1ccc(S(=O)(=O)N/N=C\c2ccc3c(c2)OCO3)cc1	–	15µM	–	–	–	–
CN=c1scc(-c2ccc(OC)cc2)n1/N=C(\C)c1cccnc1	–	12µM	–	18µM	–	–
